# Laboratory results as given in ChEMBL document CHEMBL3988442, “University of Dundee, Small-Polar-MMV Screening Library” (2021).
# About 13,000 (27%) of roughly 48,000 compounds showed an effect of 50% or more. This is one part of the list.
# Tested on: Wolbachia pipientis
# Test: Anti-Wolbachia Cell-Based Screen
# Type: functional
# Set-up: scale not given: in the data most compounds retested in dose-response had high values
# Conditions: 5 µM
row,SMILES,Percent Effect [%]
1,Cc1nc(CN(C)Cc2nc(-c3ccncc3)no2)co1,-11.37
2,CN(c1ccc(F)c(F)c1)S(=O)(=O)c1cc2c(c(C(=O)O)c1)OCCO2,-16.04
3,Cc1cccc(CN2CCc3[nH]nc(C(=O)N4CCNC(=O)C4)c3C2)n1.O=C(O)C(F)(F)F,-67.35
4,CC(C)c1cc(NC(=O)CN2CCCC(Cn3cncn3)C2)on1 (configuration not stated),3.767
5,OCCN1CCCCC1C1OCCO1 (configuration not stated),89.19
6,CCOc1ccc(Cl)c(C(=O)NC(C(N)=O)c2ccccc2)n1 (configuration not stated),-8.916
7,O=C(CC(F)(F)F)N1CCCC(c2nccn2Cc2ccncc2)C1 (configuration not stated),-5.55
8,Fc1ccc(CN2CCCC2Cn2cccn2)c2ncccc12 (configuration not stated),-3.711
9,CN1CCN(C(=O)N2C[C@H]3CC[C@@H]2CN(Cc2ccccc2)C3)CC1,-20.32
10,CCc1nnc2n1CCN(Cc1csc(-c3ncccn3)n1)C2,-18.32
11,COc1ccc(CN2C[C@@H]3CN(Cc4ccoc4)C[C@@H]3C2=O)cc1.O=C(O)C(F)(F)F,-0.9609
12,Cc1nc(COc2nc(C(C)C)no2)cs1,5.061
13,O=C(NC1CC1)C1CCCN(c2cc(-n3cncn3)ncn2)C1 (configuration not stated),-0.5146
14,CS(=O)(=O)CCOCCNc1ccc(C#N)cc1F,-9.887
15,COc1cc(N2CCC3(CCCN3Cc3cnn(C)c3)CC2)ncn1.O=C(O)C(F)(F)F,0.3231
16,CC(C)N(CC(N)=O)Cc1c(Cl)ccc2cccnc12,35.48
17,COc1c(C(=O)N2CCOC(c3cccs3)C2)c(C)nn1C (configuration not stated),-3.946
18,NC(=O)COc1cccc(CN2CCCC2c2ccc[nH]2)c1 (configuration not stated),11.28
19,O=C1c2ncccc2C(CCO)N1Cc1ccccc1 (configuration not stated),101.3
20,CC(C)(O)CCc1cccc(C(=O)NCCC2CCOC2)c1 (configuration not stated),-27.94
21,Cc1cnc(CN2CCCC(c3cc(C(N)=O)[nH]n3)C2)cn1 (configuration not stated),0.6166
22,O=C(c1ccc[nH]1)N1CCCn2c(nnc2Cn2cccn2)C1,88.61
23,Cc1cnn(CC2CN(CCc3ccncc3)CCO2)c1 (configuration not stated),-9.167

row,SMILES,Percent Effect [%]
1,N#Cc1cnn(-c2ccc(C(=O)N(C3CCCCC3)C3CC3)cc2)c1N,50.38
2,CC1CCN(C(=O)Cc2ccc(S(=O)(=O)C(F)F)cc2)CC1,3.078
3,CCc1cc(NCCS(=O)(=O)N(C)C)nc(N2CCOCC2)n1,7.02
4,Cc1cnn(CCC(=O)N2CCCN(c3ncccc3C#N)CC2)c1,7.127
5,Cc1cncc(C(=O)N2CCNCC2C(=O)Nc2ccc(C)nc2)c1 (configuration not stated),4.535
6,CC(C)n1cc(C(=O)NCCCc2csc(N)n2)cn1,-8.171
7,Cc1csc(Nc2cc(C3CN(C(C)C)C3)nc(C)n2)n1,95.99
8,CCn1nc(C)c2c1cnn2CC(=O)Nc1ccc(OC)cc1C,97.13
9,CC(C)N1CCc2onc(Cn3cccc3)c2C1.O=C(O)C(F)(F)F,-0.5475
10,Cn1c2ncccc2c(=O)n1CC(=O)NCCC1=CCCCC1,106.1
11,CC(C)NC(=O)C1CCc2nnc(C(C)(C)C)n21 (configuration not stated),100.1
12,CC(N1CCN(C(=O)NCc2cccc(C#N)c2)CC1)C(F)(F)F (configuration not stated),-0.6976
13,CN(C)c1cc(CNc2cncc(-n3cccn3)n2)ccn1,94.25
14,Cc1cc(F)ccc1OC1(C(=O)O)CCN(Cc2nccn2C)CC1,-12.18
15,Cc1cccc(OCC(=O)N(Cc2ccncc2)C2CC2)c1,-0.008091
16,O=C(NCc1cccnc1)[C@@H]1C[C@H]2[C@H](CCN2c2ncc(F)cn2)O1.O=C(O)C(F)(F)F.O=C(O)C(F)(F)F,-1.497
17,Cc1ccc(SCCCNC(=O)c2cn([C@H]3CC[C@@H](N)CC3)nn2)cc1,-20.01
18,COc1nc2c(cc1C(=O)NCCCc1nnc(N)s1)CCC2,10.88
19,CC(C)n1[nH]c(=O)c2c1NC(=O)CC2C1CCCCC1 (configuration not stated),0.5792
20,COCCN(Cc1ccc(F)cc1Cl)C(=O)c1cc(C)n[nH]1,6.366
21,CCn1cc(CN2CCC(CCC(=O)Nc3ccccc3Cl)CC2)cn1,5.103
22,Cc1cnn(CC2CN(Cc3cccc(OCC(N)=O)c3)CCO2)c1 (configuration not stated),-6.391
23,O=C(NC[C@H]1OC[C@@H](NCc2ccc(F)cc2)[C@@H]1O)c1ccncc1,-2.517

row,SMILES,Percent Effect [%]
1,Cc1cc(C)n(CC2CCCN2CCc2ccncc2)n1 (configuration not stated),-8.858
2,CCC(C)(NCC(=O)Nc1ccccc1)c1nc(C)cs1 (configuration not stated),-1.246
3,O=C(Cc1ccc(F)cc1)NCCNCc1cccc(O)c1,75.28
4,OCc1csc(N2C[C@@H](CN3CCCCCC3)[C@@H](CO)C2)n1,103.7
5,CNC(=O)[C@@H]1C[C@H]2CN(C(=O)c3ccco3)C[C@H]2N1C.O=C(O)C(F)(F)F,-16.64
6,CNC(=O)CN1CCCC1c1ccccc1Br (configuration not stated),2.059
7,CN(C)Cc1ccc(C2CCCCN2C(=O)c2cccnn2)cc1 (configuration not stated),-5.621
8,CC(=O)N1C[C@@H]2CC[C@H](C1)N(Cc1ccc(Cn3cccn3)cc1)C2,6.393
9,CS(=O)(=O)NCC1CCN(Cc2cc3ccccc3[nH]c2=O)C1 (configuration not stated),5.413
10,CC(C)(C)c1coc([C@@H]2COCCN2CC2CC2)n1,-8.42
11,Cc1nc(C)n(C2CCCN(C(=O)c3cnc[nH]3)C2)n1 (configuration not stated),5.274
12,CC(Nc1ccc(CN2CCCC2=O)cc1)C(=O)N(C)CCC#N (configuration not stated),4.456
13,CN(C)C(=O)[C@@]12CCO[C@@H]1CCN(Cc1ccc3c(c1)OCO3)C2.O=C(O)C(F)(F)F,104.9
14,Cc1noc(C)c1CN1CCc2ncnc(-c3ccccc3)c2CC1.O=C(O)C(F)(F)F,91.91
15,Cc1oc(C)c(C(=O)NCc2cccc(C(N)=O)c2)c1C,95.24
16,O=C(NCC(c1cccs1)N1CCOCC1)c1ccc(F)cc1Cl (configuration not stated),-4.405
17,O=C(c1ccon1)N1CCc2ncnc(NCc3ccccn3)c2CC1,-13.25
18,CN(C)c1ccc(CN2C[C@H]3CC[C@@H]2CN(C2CCOCC2)C3)cn1,13.91
19,O=C(NCC1CCOC1)c1csc(-c2ccc(F)cc2)n1 (configuration not stated),81.86
20,N#Cc1ccccc1CN1CCC(c2nccn2CC2CCC2)CC1,43.99
21,CC(=O)NCCC(=O)NCc1ccc(Br)cc1Cl,-2.805
